Measured values: PubChem BioAssay AID1159580 (chemical genetic matrix, 2015)
About 2,000 (36%) of roughly 5,500 compounds were called active. Another 18% or so got no clear call; they are omitted. Cut-off read from the data, not from the text of the source: active = normalized growth mostly below about 0.91 (no sharp cut-off); inconclusive = no clear call, values can overlap the other calls; inactive = mostly above about 0.92. Some of the results follow.

Assay: chemical genetic growth profiling, strain panel (AID 1159580);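 note: tested at 20 µM; growth read once vehicle control cultures reached saturation at 30 °C; 1 = growth at the plate median or of vehicle wells; lower values mean less growth of the strain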
Settings: growth OD

Measured: normalized growth

CC(=O)O[C@H]1CC[C@]2(C)C3CC[C@@]4(C)C(CC5O[C@@]6(CCC(C)CO6)[C@@H](C)C54)C3CC[C@@H]2C1 (stereo partly specified)
inactive: S. cerevisiae deletion strains, locus YJR066W, strain TOR1, active compounds read low 0.946 | S. cerevisiae deletion strains, locus YJR075W, strain HOC1, active compounds read low 0.982 | S. cerevisiae deletion strains, locus YKL009W, strain mrt4, active compounds read low 1.04 | S. cerevisiae deletion strains, locus YKL068W, active compounds read low 1 | S. cerevisiae deletion strains, locus YKL160W, strain elf1, active compounds read low 1.01 | S. cerevisiae deletion strains, locus YKL190W, strain CNB1, active compounds read low 1 | S. cerevisiae deletion strains, locus YKR001C, strain vps1, active compounds read low 0.998 | S. cerevisiae deletion strains, locus YKR026C, strain gcn3, active compounds read low 1.02 | S. cerevisiae deletion strains, locus YKR091W, strain srl3, active compounds read low 1.02 | S. cerevisiae deletion strains, locus YLL001W, strain dnm1, active compounds read low 1.01 | S. cerevisiae deletion strains, locus YLL026W, active compounds read low 1.02 | S. cerevisiae deletion strains, locus YLL041C, strain sdh2, active compounds read low 1.02 | S. cerevisiae deletion strains, locus YLR027C, strain aat2, active compounds read low 1 | S. cerevisiae deletion strains, locus YLR039C, strain RIC1, active compounds read low 0.992 | S. cerevisiae deletion strains, locus YLR058C, strain SHM2, active compounds read low 0.993 | S. cerevisiae deletion strains, locus YLR102C, strain apc9, active compounds read low 0.991 | S. cerevisiae deletion strains, locus YLR113W, strain HOG1, active compounds read low 0.963 | S. cerevisiae deletion strains, locus YLR221C, strain rsa3, active compounds read low 1.03 | S. cerevisiae deletion strains, locus YLR258W, strain gsy2, active compounds read low 1.01 | S. cerevisiae deletion strains, locus YLR262C, strain YPT6 (second series), active compounds read low 1.01 | S. cerevisiae deletion strains, locus YLR268W, strain sec22, active compounds read low 0.998 | S. cerevisiae deletion strains, locus YLR320W, strain mms22, active compounds read low 1.03 | S. cerevisiae deletion strains, locus YLR330W, strain CHS5, active compounds read low 0.984 | S. cerevisiae deletion strains, locus YLR342W, strain FKS1 (second series), active compounds read low 1.01 | S. cerevisiae deletion strains, locus YLR342W, strain FKS1, active compounds read low 1.03 | S. cerevisiae deletion strains, locus YLR357W, strain rsc2, active compounds read low 1.01 | S. cerevisiae deletion strains, locus YLR370C, strain arc18, active compounds read low 1.02 | S. cerevisiae deletion strains, locus YLR371W, strain rom2, active compounds read low 0.99 | S. cerevisiae deletion strains, locus YLR384C, strain iki3, active compounds read low 0.99 | S. cerevisiae deletion strains, locus YLR418C, strain cdc73, active compounds read low 0.947 | S. cerevisiae deletion strains, locus YML016C, strain PPZ1, active compounds read low 0.992 | S. cerevisiae deletion strains, locus YML032C, strain rad52, active compounds read low 0.977 | S. cerevisiae deletion strains, locus YML120C, strain ndi1, active compounds read low 1.03 | S. cerevisiae deletion strains, locus YML124C, strain tub3, active compounds read low 0.979 | S. cerevisiae deletion strains, locus YMR058W, strain fet3, active compounds read low 1.01 | S. cerevisiae deletion strains, locus YMR078C, strain ctf18, active compounds read low 1 | S. cerevisiae deletion strains, locus YMR125W, strain sto1, active compounds read low 1.03 | S. cerevisiae deletion strains, locus YMR129W, active compounds read low 1 | S. cerevisiae deletion strains, locus YMR205C, strain PFK2, active compounds read low 0.999 | S. cerevisiae deletion strains, locus YMR223W, strain ubp8, active compounds read low 0.984 | S. cerevisiae deletion strains, locus YMR231W, strain pep5, active compounds read low 1.01 | S. cerevisiae deletion strains, locus YMR263W, strain SAP30, active compounds read low 0.996 | S. cerevisiae deletion strains, locus YMR307W, strain GAS1, active compounds read low 1.12 | S. cerevisiae deletion strains, locus YNL067W, strain RPL9B, active compounds read low 0.98 | S. cerevisiae deletion strains, locus YNL071W, strain lat1, active compounds read low 1 | S. cerevisiae deletion strains, locus YNL128W, strain TEP1, active compounds read low 0.998 | S. cerevisiae deletion strains, locus YNL153C, strain GIM3, active compounds read low 0.984 | S. cerevisiae deletion strains, locus YNL183C, strain NPR1, active compounds read low 0.964 | S. cerevisiae deletion strains, locus YNL209W, strain ssb2, active compounds read low 1 | S. cerevisiae deletion strains, locus YNL233W, strain BNI4, active compounds read low 1.02 | S. cerevisiae deletion strains, locus YNL248C, strain rpa49, active compounds read low 1.02 | S. cerevisiae deletion strains, locus YNL250W, strain rad50, active compounds read low 0.975 | S. cerevisiae deletion strains, locus YNL271C, strain bni1, active compounds read low 0.989 | S. cerevisiae deletion strains, locus YNL298W, strain CLA4, active compounds read low 1 | S. cerevisiae deletion strains, locus YNL307C, strain MCK1, active compounds read low 0.996 | S. cerevisiae deletion strains, locus YNL322C, strain KRE1 (second series), active compounds read low 1.03 | S. cerevisiae deletion strains, locus YNR049C, strain mso1, active compounds read low 0.995 | S. cerevisiae deletion strains, locus YNR052C, strain pop2, active compounds read low 0.983 | S. cerevisiae deletion strains, locus YOL012C, strain htz1 0.761 | S. cerevisiae deletion strains, locus YOL147C, strain pex11, active compounds read low 0.986 | S. cerevisiae deletion strains, locus YOR001W, strain rrp6, active compounds read low 1.01 | S. cerevisiae deletion strains, locus YOR061W, strain CKA2, active compounds read low 0.999 | S. cerevisiae deletion strains, locus YOR069W, strain VPS5, active compounds read low 0.983 | S. cerevisiae deletion strains, locus YOR070C, strain gyp1, active compounds read low 1.02 | S. cerevisiae deletion strains, locus YOR080W, strain dia2, active compounds read low 1.01 | S. cerevisiae deletion strains, locus YOR083W, strain WHI5, active compounds read low 1.04 | S. cerevisiae deletion strains, locus YOR106W, strain vam3, active compounds read low 1.02 | S. cerevisiae deletion strains, locus YOR136W, strain idh2, active compounds read low 0.993 | S. cerevisiae deletion strains, locus YOR144C, strain elg1, active compounds read low 0.994 | S. cerevisiae deletion strains, locus YOR184W, strain ser1, active compounds read low 1.03 | S. cerevisiae deletion strains, locus YOR231W, strain MKK1, active compounds read low 0.988 | S. cerevisiae deletion strains, locus YOR265W, strain rbl2, active compounds read low 1.02 | S. cerevisiae deletion strains, locus YOR270C, strain vph1, active compounds read low 1 | S. cerevisiae deletion strains, locus YOR290C, strain snf2, active compounds read low 1.03 | S. cerevisiae deletion strains, locus YOR316C, strain cot1, active compounds read low 0.989 | S. cerevisiae deletion strains, locus YPL051W, strain arl3, active compounds read low 1.02 | S. cerevisiae deletion strains, locus YPL078C, strain atp4, active compounds read low 1.04 | S. cerevisiae deletion strains, locus YPL106C, strain sse1, active compounds read low 0.978 | S. cerevisiae deletion strains, locus YPL240C, strain hsp82, active compounds read low 1 | S. cerevisiae deletion strains, locus YPL256C, strain CLN2, active compounds read low 0.957 | S. cerevisiae deletion strains, locus YPR119W, strain clb2, active compounds read low 0.984 | S. cerevisiae deletion strains, locus YPR141C, strain kar3, active compounds read low 0.98 | S. cerevisiae deletion strains, locus YPR163C, strain tif3, active compounds read low 0.986 | S. cerevisiae deletion strains, locus YPR167C, strain met16, active compounds read low 1 | S. cerevisiae deletion strains, strain wtn01, active compounds read low 1.01 | S. cerevisiae strains, strain wild type, active compounds read low 1.01
